Screening data deposited in PubChem BioAssay by Broad Institute.
ROS inducer: cancer cell ROS induction. 46,000 compounds, 2% hits. AID 624156. U2OS ROS induction, H2DCF-DA fluorescence. ROS induction (% of piperlongumine), % at 10 µM; in the data active = ROS induction above about 79%, passing the limit was not always enough; inconclusive = no clear call, values can overlap the other calls;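 also: 0% = DMSO vehicle median and 100% = reference compound median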
YB-1 expr inh: YB-1 expression inhibition; U2OS, qRT-PCR YB-1 vs CDIP delta delta Cp, 16 h; active compounds read high; zero = DMSO, each unit about twofold; delta delta Cp (YB-1 minus CDIP) (no concentration beside the values); 30,000 compounds, 0.37% hits;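 active = delta delta Cp rounded down to an integer at or above 3, about 3 SD of DMSO wells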;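 also: higher means less YB-1 transcript or more CDIP transcript relative to DMSO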
Active calls of the source: *; ? = inconclusive; . = no result shown. This is a sample that favours compounds with a hit; in the whole collection about 2.3% have one here.

SMILES | ROS inducer | YB-1 expr inh
CCC(C)c1ccc(OCCCN2CCN(C)CC2)cc1 (configuration not stated) | -5 | .
C[C@H](CO)N1C[C@H](C)[C@H](CN(C)S(=O)(=O)c2ccc(Cl)cc2)Oc2c(NC(=O)NC3CCCCC3)cccc2C1=O | 97* | 0.23
C[C@H](CO)N1C[C@H](C)[C@H](CN(C)C(=O)Nc2ccc(F)cc2)Oc2ncc(-c3cccc(F)c3)cc2C1=O | 75 | -0.34
C[C@H](CO)N1C[C@H](C)[C@H](CN(C)Cc2ccc(Cl)c(Cl)c2)Oc2ccc(NS(=O)(=O)c3cn(C)cn3)cc2CC1=O | 17 | 13*
C[C@@H]1CCCCO[C@@H](CN(C)C(=O)Nc2cccc3ccccc23)[C@@H](C)CN([C@H](C)CO)C(=O)c2cc(NC(=O)C3CCCCC3)ccc2O1 | 134* | -0.032
C[C@@H]1CN([C@H](C)CO)C(=O)c2cccc(NC(=O)C3CCOCC3)c2O[C@@H]1CN(C)Cc1ccc(C(F)(F)F)cc1 | -4 | 0.28
Cc1ccc2nc(-c3ccncc3)cc(C(=O)NC(C)c3cnn(C)c3C)c2c1 (configuration not stated) | 2 | .
C[C@H](CO)N1C[C@H](C)[C@H](CN(C)S(=O)(=O)c2ccccc2)Oc2c(NC(=O)c3cnccn3)cccc2C1=O | 7 | 0.17
C[C@@H]1CCCCO[C@H](CN(C)C(=O)CCCN(C)C)[C@@H](C)CN([C@H](C)CO)C(=O)c2cc(NC(=O)C3CCCCC3)ccc2O1 | 105* | 0.24
O=C1O[C@H](c2ccccc2)[C@H](c2ccccc2)N2[C@H]1[C@@H](C(=O)N1CCCCCCC1)[C@]1(C(=O)Nc3ccc(C#CC4=CCCCC4)cc31)[C@H]2c1ccc(OCCO)cc1 | 100* | 0.088
COc1ccc(Cc2nccc3cc(OC)c(OC)cc23)cc1OC | 11 | 0.69
C=CCNC(=O)[C@@H]1[C@H]2C(=O)O[C@H](c3ccccc3)[C@H](c3ccccc3)N2[C@H](c2ccccc2OCCO)[C@@]12C(=O)N(C(=O)OCCOC)c1ccc(C#CCC(C(=O)OC)C(=O)OC)cc12 | 110* | 0.53
COc1cccc(C2CC(c3cccs3)=NN2C(=O)CSC2CCCCC2)c1OC (configuration not stated) | 36 | .
O=C(CCCCCCC(=O)Nc1ccccc1O)N/N=C/c1cccc(O)c1O | 2 | -0.2
C[C@@H]1CN([C@H](C)CO)C(=O)c2cccc(NC(=O)C3CCOCC3)c2O[C@H]1CN(C)Cc1ccc(-c2ccccc2)cc1 | 100* | 0.35
C=C1C(=O)O[C@@H]2C[C@@]3(C)CC(=O)C=C(C)C3C[C@H]12 (some centres not stated) | 111* | -0.32
CC1CC(=O)c2c(ccc3c2C(=O)c2c(O[C@@H]4O[C@@H](C)[C@H](O)[C@@H](O)[C@H]4O)cccc2C3=O)C1 (some centres not stated) | -2 | -0.46
CC(C)NC(=O)N(C)C[C@H]1Oc2c(NS(=O)(=O)c3cccs3)cccc2C(=O)N([C@@H](C)CO)C[C@@H]1C | -6 | 0.027
O=C(N/N=C/c1ccc(-c2ccccc2)cc1)c1ccccc1O | 4 | 0.2
C[C@H]1CN([C@@H](C)CO)C(=O)c2cc(NC(=O)Nc3ccc(F)cc3)ccc2O[C@H]1CN(C)Cc1ccccc1 | -5 | 0.13
CCCc1nn(C)c2c(=O)[nH]c(-c3cc(S(=O)(=O)N4CCN(C)CC4)ccc3OCC)nc12 | 5 | -0.043
CCOC(=O)c1ccc2nc(C(F)(F)F)nc(NCc3ccc(Cl)cc3)c2c1 | 10 | 0.34
CC(C)NC(=O)Nc1cccc2c1O[C@H](CN(C)C(=O)Nc1ccc(C(F)(F)F)cc1)[C@H](C)CN([C@H](C)CO)C2=O | -9 | -0.25
O=C(COc1ccc(I)cc1)Nc1ccc([N+](=O)[O-])cc1O | -8 | .
COc1ccc(CN(C)C[C@@H]2OCCCC[C@@H](C)Oc3ccc(NC(=O)c4ccccc4)cc3C(=O)N([C@H](C)CO)C[C@@H]2C)cc1 | 147* | -0.16
SMILES | ROS inducer | YB-1 expr inh
N=C1S/C(=C/c2ccccc2)C(=O)N1c1nonc1N | 46 | 0.52
C=CCn1c(=O)c2c(C)c(C)sc2n2c(Nc3ccc(C(=O)OCC)cc3)nnc12 | 194* | -0.15
Cc1ccc2nc(Nc3nc(CSc4nnc(C)s4)cc(=O)[nH]3)nc(C)c2c1 | 49 | .
COc1ccc(S(=O)(=O)Nc2ccc3c(c2)C(=O)N([C@H](C)CO)C[C@H](C)[C@@H](CN(C)Cc2ccc(Oc4ccccc4)cc2)O3)cc1 | 15 | 14*
C[C@@H]1CN([C@H](C)CO)C(=O)c2cc(N(C)C)ccc2O[C@H]1CN(C)Cc1ccc(-c2ccccc2)cc1 | -2 | -0.13
N#Cc1c(N2CCN(C(=S)NCc3ccccc3)CC2)nc(-c2ccccc2)c2c1CCCC2 | 140* | .
C[C@@H]1CCCCO[C@H](CN(C)Cc2ccc(C(=O)O)cc2)[C@@H](C)CN([C@H](C)CO)C(=O)c2cc(NC(=O)c3ccccc3)ccc2O1 | 28 | -0.3
COc1ccc([Si](C)(C)[C@@H]2[C@@H](CCO)O[C@]3(C(=O)N(Cc4ccccc4)c4ccc(N5CCOC5=O)cc43)[C@H]2C)cc1 | 15 | 0.25
Cc1ccc(S(=O)(=O)N2CCN(c3nc(NC4CCCC4)c4ccccc4n3)CC2)cc1 | 152* | .
CC(=O)Oc1c(-c2ccccc2)oc2c(CC=C(C)C)c3c(c(OC(C)=O)c2c1=O)C=CC(C)(C)O3 | -9 | 0.17
C[C@@H]1CN([C@H](C)CO)C(=O)c2cc(NC(=O)C3CCCCC3)ccc2O[C@H]1CN(C)Cc1ccc(Oc2ccccc2)cc1 | 9 | -0.0038
C[C@H](CO)N1C[C@H](C)[C@H](CN(C)Cc2ccccc2)Oc2ncc(-c3cc4ccccc4o3)cc2C1=O | 62 | 0.15
C[C@@H]1CCCCO[C@H](CN(C)C(=O)Nc2ccccc2)[C@@H](C)CN([C@H](C)CO)C(=O)c2cc(NC(=O)CCC(F)(F)F)ccc2O1 | 19 | -0.0046
C[C@@H]1CCCCO[C@H](CN(C)C(=O)C2CCCCC2)[C@@H](C)CN([C@H](C)CO)C(=O)c2cc(NC(=O)c3ccccc3)ccc2O1 | 4 | -0.064
O=C(NCCC(c1ccccc1)c1ccccc1)c1cc2ccccc2c(=O)o1 | 154* | -0.48
C[C@H](CO)N1C[C@H](C)[C@@H](CN(C)Cc2ccc(-c3ccccc3)cc2)Oc2ccc(NC(=O)C3CCCCC3)cc2C1=O | 104* | 0.11
C[C@@H]1CN([C@H](C)CO)C(=O)c2cc(NC(=O)C3CC3)ccc2O[C@@H]1CN(C)C(=O)Nc1ccc(C(F)(F)F)cc1 | -7 | 0.26
CCCCn1nnc2c(=O)oc3ccccc3c21 | 187* | .
COc1cc(O)c2c(=O)c(OC)c(-c3cc(O)c(OC)c(OC)c3)oc2c1 | 11 | 0.71
C[C@H](CO)N1C[C@H](C)[C@H](CN(C)C(=O)Nc2ccc(C(F)(F)F)cc2)Oc2ccc(NC(=O)NC3CCCCC3)cc2C1=O | 99* | -0.59
C[C@@H]1CN([C@@H](C)CO)C(=O)c2cc(NC(=O)Nc3ccccc3)ccc2O[C@H]1CN(C)C(=O)NC1CCCCC1 | -5 | -0.27
O=C(Nc1ccc(Cl)cc1)N1N=C2c3ccccc3CCC2C1c1cccs1 (configuration not stated) | 66 | -0.035
